# Test results from PubChem BioAssay (NCATS).
# Records with an inconclusive call do not appear. Calls of active or inactive are those of the source. Unless noted, calls follow the shape of the full dose curve.
# Key:
# [1] = target: Lysosomal acid glucosylceramidase (Homo sapiens) (UniProt P04062); test: Glucocerebrosidase-p2 (AID 348; in the data active = potency below about 10 µM; also: potency is read from the fitted curve at half-maximal effect); conditions: purified GBA, blue fluorogenic substrate, 40 min
# Procedure, shortened: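 Normal human glucocerebrosidase (0.2 nM) with blue fluorogenic substrate (80 uM final) in citrate/phosphate pH 5.9 with 10mM sodium taurocholate, 0.01% tween-20; 40 min RT, NaOH/glycine stop; fluorescence Ex 365/Em 440; AC50 from a titration from 0.6 nM upwards.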
# [2] = AP1 Signaling Pathway (AID 357; active = well fitted curve in either direction with a large enough effect, not every such curve was filed as active;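 also: ME-180 reporter cells stimulated with EGF at its EC50 level; % is scaled to controls: 0 for no effect and ±100 for the full control effect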); conditions: ME-180 AP-1-bla reporter, EGF-induced, beta-lactamase ratio, 5 h; at 7.69 µM (top of the series) unless noted
# Procedure, shortened: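 Cells are seeded overnight, exposed to compound titrations and an EC50 level of EGF for 5 hours at 37 °C, then loaded with CCF4 dye for 2.5 hours. Beta-lactamase activity under the AP-1 element is read as a blue/green ratio.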
# [3] = target: Cytochrome P450 1A2 (Homo sapiens) (UniProt P05177); test: p450-cyp1a2 (AID 410); conditions: recombinant CYP1A2, luciferin-ME demethylation, luminescence; series mostly up to 57 µM; also: potency is read from the fitted curve at half-maximal effect;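 as to activity change, negative = inhibition: -100% = full effect of reference inhibitor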
# Procedure, shortened: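 Read-out is luminescence from luciferin produced by CYP1A2 demethylation of Luciferin-ME (100uM, at Km). Detection reagent stopped the 60 min NADPH-dependent reaction; signals were normalized to 57 uM furafylline.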
# [4] = Stat Signaling Pathway (AID 446; active = well fitted curve in either direction with a large enough effect, not every such curve was filed as active;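 also: ME-180 cervical cancer cells given 40 pM IL-6 alongside compound; SIE-controlled beta-lactamase reporter measured as 460/530 nm FRET emission ratio; % is scaled to controls: 0 for no effect and ±100 for the full control effect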); conditions: ME-180 SIE beta-lactamase reporter, IL-6 stimulated, 5 h; at 7.69 µM (top of the series) unless noted
# Procedure, shortened: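 Emission at 460 and 530 nm (excitation 405 nm) reports SIE-controlled beta-lactamase in ME-180 cells. Cells received compound with 40 pM IL-6 for 5 hrs at 37 C; data scaled between 300 pM IL-6 and 125 nM JAK-inhibitor controls.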
# [5] = target: Glucocorticoid receptor (Homo sapiens) (UniProt P04150); test: GR-EFC Redistribution (AID 451); conditions: CHO-K1 GR-EFC translocation, beta-gal luminescence, 2 h; also: potency is read from the fitted curve at half-maximal effect
# Procedure, shortened: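 CHO-K1 cells expressing nuclear EA and GR-ED fragments of b-gal; compounds titrated up to 46 uM final, 2 h at 37 C. GR nuclear translocation read as complemented b-gal luminescence after 1 h RT detection.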
# [6] = target: Mitogen-activated protein kinase 10 (Mus musculus) (UniProt Q61831); test: JNK3 AlphaScreen Assay (AID 530; active = well fitted curve in either direction with a large enough effect, not every such curve was filed as active;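 also: kinase came from lysate of stimulated human HepG2 cells; signal reports phosphorylation of biotinylated GST-cJun 1-79 at Ser73 with 10 µM ATP; % is scaled to controls: 0 for no effect and ±100 for the full control effect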); conditions: JNK3 lysate, c-Jun phosphorylation; series mostly up to 57.1 µM
# Procedure, shortened: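 HepG2 lysate (IL-1b/TNFa pre-activated) + biotin-GST-cJun 1-79 + anti-pSer73 cJun; cpd titration, 15 min RT; ATP 10 uM start; Tris pH 7.6, MgCl2, DTT, vanadate; beads in EDTA buffer; AlphaScreen.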
# [7] = target: 3',5'-cyclic-AMP phosphodiesterase 4B (Homo sapiens) (UniProt Q07343); test: qHTS Assay for Inhibitors of PDE-IV (AID 607; active = well fitted activation curve with a large enough effect in the main read-out, with a control signal flat, not every such curve was filed as active; also: % of control where 0% means no effect); conditions: HEK293 ACTOne CNG channel cells, membrane potential fluorescence; series mostly up to 22.9 µM
# Procedure, shortened: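 The readout is membrane depolarisation from a cAMP-sensing CNG channel, detected with a potential dye at ex 535/em 590. Cells were HEK293-derived (endogenous PDE-IV) at 1000 cells/well, titrated up to 22.9 uM final.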
# [8] = target: Cytochrome P450 3A4 (Homo sapiens) (UniProt P08684); test: qHTS Assay for Inhibitors and Substrates of Cytochrome P450 3A4 (AID 884; active = well fitted curve in the direction sought with a large enough effect; an effect the other way counts as inactive or inconclusive; also: nearly all actives have a fitted effect of over 50% in size; also: potency is read from the fitted curve at half-maximal effect); conditions: recombinant CYP3A4, Luciferin-PPXE luminescence; series mostly up to 57.1 µM
# Procedure, shortened: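 Luminescent readout of luciferin produced by CYP3A4 (20 nM) dealkylation of Luciferin-PPXE, 25 uM (its KM). NADPH-driven reaction ran 60 min at RT after 10 min compound preincubation; data scaled to 57 uM ketoconazole as 100% inhibition.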
# [9] = target: Cytochrome P450 3A4 (Homo sapiens) (UniProt P08684); test: qHTS Assay for Activators of Cytochrome P450 3A4 (AID 885; active = well fitted curve in the direction sought with a large enough effect; an effect the other way counts as inactive or inconclusive; also: nearly all actives have a fitted effect of over 65% in size; also: potency is read from the fitted curve at half-maximal effect); conditions: recombinant CYP3A4, Luciferin-PPXE luminescence, 60 min; series mostly up to 57.1 µM
# Procedure, shortened: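 Activators are scored by enhanced luminescence from CYP3A4 conversion of luciferin-PPXE (25uM, equal to KM) to luciferin, after 60 min at RT with an NADPH-regenerating system.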
# [10] = target: Cytochrome P450 2D6 (Homo sapiens) (UniProt P10635); test: qHTS Assay for Inhibitors and Substrates of Cytochrome P450 2D6 (AID 891; active = well fitted curve in the direction sought with a large enough effect; an effect the other way counts as inactive or inconclusive; also: potency is read from the fitted curve at half-maximal effect; nearly all actives have a fitted effect of over 60% in size); conditions: recombinant CYP2D6, luciferin-ME EGE luminescence; series mostly up to 57.1 µM
# Procedure, shortened: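 Luminescent read-out of luciferin formed by 5 nM human CYP2D6 demethylating 30 uM Luciferin-ME EGE (Km level) over 60 min at room temperature after NADPH regeneration addition. Data normalized to full inhibition by 1.43 uM quinidine.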
# [11] = qHTS Assay for Identification of Small Molecule Agonists for Hypoxia Response Element Signaling Pathway (AID 914; active = well fitted activation curve with a large enough effect in the signal ratio, with a control signal flat, not every such curve was filed as active; the % refers to the signal ratio; also: % of control where 0% means no effect); conditions: ME-180 (cervical carcinoma) HRE-bla reporter, beta-lactamase ratio, CoCl2, 17 h; activation: stronger effect = higher value
# Procedure, shortened: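 HRE-bla ME-180 cells, overnight plating in Opti-MEM with 0.5% dialyzed FBS; cpd titration + EC50 CoCl2, 17 h, 37 degrees Celsius; CCF4 2.5 h RT; 460/530 nm ratio; AC50.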
# [12] = qHTS Assay for Lipid Storage Modulators (AID 1519); conditions: Drosophila S3 cells, BODIPY lipid droplet/cell ratio, laser cytometry, cells loaded with oleic acid; for activity change, negative = inhibition: at 57.5 µM (top of the series)
# Procedure, shortened: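 Cells seeded at 5,000 per well were treated with compounds over a concentration series and loaded with oleic acid (400 uM, as added). Lipid droplet fluorescence (488 nm excitation, 500-530 nm channel) was read by laser-scanning cytometry and normalized to 20 uM Triacsin C.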
# [13] = Primary qHTS for small molecule stabilizers of the endoplasmic reticulum resident proteome: Secreted ER Calcium Modulated Protein (SERCaMP) assay (AID 1508630; active = well fitted curve in the direction sought with a large enough effect; an effect the other way counts as inactive or inconclusive; also: % is scaled to controls: 0 for no effect and ±100 for the full control effect); conditions: SH-SY5Y GLuc-SERCaMP (Gaussia luciferase released on ER calcium loss) secretion, thapsigargin, luminescence; series mostly up to 38.4 µM
# Procedure, shortened: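 The SH-SY5Y reporter protocol was run at 3 concentrations up to 38.3 uM (primary) or 11 concentrations (follow-up): 16 h compound, 100 nM thapsigargin for 4 h, then extracellular luciferase luminescence.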
# [14] = target: Cytochrome P450 2C9 (Homo sapiens) (UniProt P11712); test: qHTS Assay for Inhibitors and Substrates of Cytochrome P450 2C9 (AID 883; active = well fitted curve in the direction sought with a large enough effect; an effect the other way counts as inactive or inconclusive; also: potency is read from the fitted curve at half-maximal effect; nearly all actives have a fitted effect of over 60% in size); conditions: recombinant CYP2C9, luciferin-H luminescence, 60 min; series mostly up to 57.1 µM
# Procedure, shortened: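 10nM CYP2C9 + 100uM Luciferin-H (=KM), 25mM KPO4; cpd 10 min 37C; NADPH regen, 60 min 37C; stop/detect with P450 Glo-Buffer 20 min; luminescence. Norm. to 57uM sulphaphenazole as full inhibition.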
# [15] = measured here: cell count channel max response
# [16] = measured here: lipid channel max response
# Cytochrome P450 1A2 (Homo sapiens), sequence (P05177 whole entry, looked up): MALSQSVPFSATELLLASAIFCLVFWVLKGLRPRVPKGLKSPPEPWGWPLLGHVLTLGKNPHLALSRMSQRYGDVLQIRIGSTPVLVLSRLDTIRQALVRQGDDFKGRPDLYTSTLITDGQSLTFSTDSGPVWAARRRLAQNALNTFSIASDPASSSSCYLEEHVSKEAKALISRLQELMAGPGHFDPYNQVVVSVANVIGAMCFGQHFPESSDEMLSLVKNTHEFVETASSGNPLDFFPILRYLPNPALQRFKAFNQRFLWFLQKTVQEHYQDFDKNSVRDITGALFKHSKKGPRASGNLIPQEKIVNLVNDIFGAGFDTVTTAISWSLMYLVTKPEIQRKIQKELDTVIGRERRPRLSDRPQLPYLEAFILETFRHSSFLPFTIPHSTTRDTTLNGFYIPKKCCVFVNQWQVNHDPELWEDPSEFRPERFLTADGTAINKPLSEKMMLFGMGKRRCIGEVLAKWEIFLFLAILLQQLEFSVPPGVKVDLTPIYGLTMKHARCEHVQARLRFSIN
# 3',5'-cyclic-AMP phosphodiesterase 4B (Homo sapiens), sequence (Q07343 whole entry, looked up): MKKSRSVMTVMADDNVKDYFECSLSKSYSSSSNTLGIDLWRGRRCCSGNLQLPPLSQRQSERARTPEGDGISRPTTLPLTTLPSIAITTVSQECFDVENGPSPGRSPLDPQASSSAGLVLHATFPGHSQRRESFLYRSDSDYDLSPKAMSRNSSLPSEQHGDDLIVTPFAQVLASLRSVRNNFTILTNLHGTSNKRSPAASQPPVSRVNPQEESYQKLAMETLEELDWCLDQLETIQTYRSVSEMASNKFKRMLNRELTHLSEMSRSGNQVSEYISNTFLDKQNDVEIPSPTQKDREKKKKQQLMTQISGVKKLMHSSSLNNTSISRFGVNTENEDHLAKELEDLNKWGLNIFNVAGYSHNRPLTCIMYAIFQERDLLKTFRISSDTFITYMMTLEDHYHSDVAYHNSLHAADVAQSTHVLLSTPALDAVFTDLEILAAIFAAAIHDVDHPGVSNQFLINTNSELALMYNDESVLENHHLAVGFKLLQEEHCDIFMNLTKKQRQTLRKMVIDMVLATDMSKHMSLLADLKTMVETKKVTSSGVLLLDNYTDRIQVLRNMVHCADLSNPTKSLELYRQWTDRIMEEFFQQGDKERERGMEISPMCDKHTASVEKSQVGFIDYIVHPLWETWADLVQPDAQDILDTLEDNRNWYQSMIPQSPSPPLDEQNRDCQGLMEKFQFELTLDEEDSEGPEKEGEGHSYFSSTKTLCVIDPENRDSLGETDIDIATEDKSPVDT
# Cytochrome P450 3A4 (Homo sapiens), sequence (P08684 whole entry, looked up): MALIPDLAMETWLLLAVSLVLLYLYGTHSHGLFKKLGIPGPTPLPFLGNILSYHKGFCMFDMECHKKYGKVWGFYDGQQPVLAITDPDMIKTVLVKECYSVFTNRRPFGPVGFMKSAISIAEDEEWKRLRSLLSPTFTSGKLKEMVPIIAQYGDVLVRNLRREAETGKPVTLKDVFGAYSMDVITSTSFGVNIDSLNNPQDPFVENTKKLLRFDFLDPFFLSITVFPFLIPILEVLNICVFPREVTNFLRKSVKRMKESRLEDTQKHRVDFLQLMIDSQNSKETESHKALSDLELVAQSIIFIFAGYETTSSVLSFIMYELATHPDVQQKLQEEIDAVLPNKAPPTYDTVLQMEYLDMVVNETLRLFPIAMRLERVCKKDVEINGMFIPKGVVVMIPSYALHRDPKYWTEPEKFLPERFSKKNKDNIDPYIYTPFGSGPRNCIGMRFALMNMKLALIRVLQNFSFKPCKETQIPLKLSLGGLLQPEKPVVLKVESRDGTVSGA
# Lysosomal acid glucosylceramidase (Homo sapiens), sequence (P04062 whole entry, looked up): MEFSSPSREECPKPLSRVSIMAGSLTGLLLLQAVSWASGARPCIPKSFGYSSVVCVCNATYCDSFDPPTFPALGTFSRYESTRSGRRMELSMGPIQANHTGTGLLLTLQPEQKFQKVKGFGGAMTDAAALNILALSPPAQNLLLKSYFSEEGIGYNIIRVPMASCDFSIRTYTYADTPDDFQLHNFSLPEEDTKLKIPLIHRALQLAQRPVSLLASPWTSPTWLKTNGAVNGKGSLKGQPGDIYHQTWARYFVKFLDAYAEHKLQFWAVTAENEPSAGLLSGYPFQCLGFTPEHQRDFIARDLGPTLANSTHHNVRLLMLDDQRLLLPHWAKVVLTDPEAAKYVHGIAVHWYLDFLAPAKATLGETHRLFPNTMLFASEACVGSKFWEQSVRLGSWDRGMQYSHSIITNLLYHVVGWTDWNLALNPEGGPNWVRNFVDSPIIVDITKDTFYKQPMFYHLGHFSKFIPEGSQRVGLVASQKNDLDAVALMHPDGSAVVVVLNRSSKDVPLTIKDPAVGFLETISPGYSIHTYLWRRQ
# Glucocorticoid receptor (Homo sapiens), sequence (P04150 whole entry, looked up, the tested form may be a part): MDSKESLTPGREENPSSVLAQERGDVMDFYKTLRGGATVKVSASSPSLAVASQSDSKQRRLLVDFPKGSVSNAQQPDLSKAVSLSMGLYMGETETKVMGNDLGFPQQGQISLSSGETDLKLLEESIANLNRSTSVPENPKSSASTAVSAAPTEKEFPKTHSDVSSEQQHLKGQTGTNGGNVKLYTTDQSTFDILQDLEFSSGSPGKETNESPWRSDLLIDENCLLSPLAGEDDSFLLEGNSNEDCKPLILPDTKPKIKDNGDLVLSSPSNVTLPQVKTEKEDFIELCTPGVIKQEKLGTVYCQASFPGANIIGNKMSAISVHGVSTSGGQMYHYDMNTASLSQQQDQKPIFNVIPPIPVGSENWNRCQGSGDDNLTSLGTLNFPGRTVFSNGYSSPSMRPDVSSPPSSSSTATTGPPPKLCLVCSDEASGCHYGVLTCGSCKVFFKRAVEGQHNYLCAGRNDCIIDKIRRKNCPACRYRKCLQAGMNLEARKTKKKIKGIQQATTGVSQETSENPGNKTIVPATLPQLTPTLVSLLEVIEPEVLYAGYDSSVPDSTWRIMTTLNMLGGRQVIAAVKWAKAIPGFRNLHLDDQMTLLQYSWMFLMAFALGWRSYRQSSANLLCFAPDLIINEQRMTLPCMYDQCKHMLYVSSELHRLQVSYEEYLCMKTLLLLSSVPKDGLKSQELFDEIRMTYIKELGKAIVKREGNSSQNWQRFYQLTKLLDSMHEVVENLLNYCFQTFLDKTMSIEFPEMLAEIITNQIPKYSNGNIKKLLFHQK
# Cytochrome P450 2D6 (Homo sapiens), sequence (P10635 whole entry, looked up): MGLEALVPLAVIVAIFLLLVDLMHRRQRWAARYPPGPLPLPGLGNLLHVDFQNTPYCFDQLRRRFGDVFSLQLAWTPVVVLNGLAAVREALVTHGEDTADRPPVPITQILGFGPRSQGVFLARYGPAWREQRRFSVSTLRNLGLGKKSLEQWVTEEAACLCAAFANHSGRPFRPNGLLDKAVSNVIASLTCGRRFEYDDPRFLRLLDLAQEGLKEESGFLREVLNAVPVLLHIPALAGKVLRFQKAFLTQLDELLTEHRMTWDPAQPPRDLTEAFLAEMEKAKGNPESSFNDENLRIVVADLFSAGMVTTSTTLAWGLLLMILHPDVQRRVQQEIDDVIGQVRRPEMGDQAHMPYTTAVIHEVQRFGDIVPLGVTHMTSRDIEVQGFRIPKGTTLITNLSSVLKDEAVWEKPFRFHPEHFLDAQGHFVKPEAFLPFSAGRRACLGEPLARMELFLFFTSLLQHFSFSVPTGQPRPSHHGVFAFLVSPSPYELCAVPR
# Cytochrome P450 2C9 (Homo sapiens), sequence (P11712 whole entry, looked up): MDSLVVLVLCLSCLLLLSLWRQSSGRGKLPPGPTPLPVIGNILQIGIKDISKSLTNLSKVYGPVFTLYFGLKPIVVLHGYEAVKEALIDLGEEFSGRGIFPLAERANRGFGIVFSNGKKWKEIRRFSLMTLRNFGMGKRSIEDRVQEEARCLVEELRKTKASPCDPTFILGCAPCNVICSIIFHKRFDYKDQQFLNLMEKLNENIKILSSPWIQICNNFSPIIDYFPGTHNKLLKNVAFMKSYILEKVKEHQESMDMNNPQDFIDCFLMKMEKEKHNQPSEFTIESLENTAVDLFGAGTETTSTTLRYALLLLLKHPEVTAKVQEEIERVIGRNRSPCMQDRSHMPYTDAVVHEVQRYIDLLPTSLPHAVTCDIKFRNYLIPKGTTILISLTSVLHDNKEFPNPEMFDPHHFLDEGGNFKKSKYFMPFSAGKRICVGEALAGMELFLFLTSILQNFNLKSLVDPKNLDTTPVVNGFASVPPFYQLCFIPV
SMILES,Potency [1],"activity change, negative = inhibition [2]",Potency [3],"activity, negative = inhibition [4]",Potency [5],Potency [6],Potency [7],Potency [8],Potency [9],Potency [10],activation [11],"activity change, negative = inhibition [12]","max response [12, 15] [%]","max response [12, 16] [%]",outcome [13],Potency [14]
COc1ccccc1CN1CCCC2(CCN(C(=O)c3ccncc3)CC2)C1,> 11.4 µM (inactive),-0.588% (inactive),20 µM (active),1.91% (inactive),> 46 µM (inactive),inactive,inactive,6.31 µM (active),inactive,3.16 µM (active),3.13% (inactive),1.58% (inactive),5.27,9.4,inactive,
Cn1cccc1C(=O)N1CCC2(CC1)CN(c1ccccn1)C2,> 11.4 µM (inactive),2.02% (inactive),inactive,-6.36% (inactive),> 46 µM (inactive),inactive,inactive,inactive,12.6 µM (active),,,5.7% (inactive),7.05,13.8,inactive,
O=C(c1ccco1)N1CCC2(CC1)CN(c1ccccn1)C2,> 11.4 µM (inactive),2.14% (inactive),inactive,-14.8% (inactive),> 46 µM (inactive),inactive,inactive,inactive,10 µM (active),,,5.94% (inactive),3,11.7,inactive,
Cc1noc(C)c1C(=O)N1CCC2(CCCN(Cc3ccccc3)C2)CC1,> 11.4 µM (inactive),3.01% (inactive),inactive,4.66% (inactive),> 46 µM (inactive),inactive,inactive,,inactive,,,4.04% (inactive),15.8,21.7,inactive,
c1ccc(C(c2ccccc2)N2CC[C@@]3(CCCNC3)C2)cc1,> 11.4 µM (inactive),0.329% (inactive),inactive,8.51% (inactive),> 46 µM (inactive),inactive,inactive,7.94 µM (active),inactive,,,-9.5% (inactive),4.5,-6.03,inactive,
O=C(c1ccco1)N1CCC2(CCN(Cc3ccncc3)CC2)CC1,> 11.4 µM (inactive),1.28% (inactive),20 µM (active),-11.4% (inactive),> 46 µM (inactive),inactive,inactive,,inactive,,,6.5% (inactive),12.7,20.5,inactive,7.94 µM (active)
Cn1cccc1C(=O)N1CCC2(CC1)CCN(C(c1ccccc1)c1ccccc1)CC2,> 11.4 µM (inactive),-3.6% (inactive),5.01 µM (active),-4.66% (inactive),> 46 µM (inactive),inactive,inactive,,15.8 µM (active),,,-19.5% (inactive),11.8,-8.47,inactive,
